# Activity calls are given as the source filed them. Unless noted, the rule behind the calls is not given here.
# Columns and labels:
# [1] = compounds binding Alexa647 anti-His antibody – biochemical, small-molecule microarray, 635 nm fluorescence, artefact control for SMM control protein annotation, primary screen (AID 1128); conditions: higher = more signal;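 note: score merges feature fluorescence with signal-to-noise for each printed compound spot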
# [2] = system: Human papillomavirus type 1a E7 protein (residues 1-88); assay: HPV1a E7 small-molecule binders, primary screen, biochemical, small-molecule microarray, residues 1-88, 635 nm (AID 1129); conditions: small-molecule microarray binding, fluorescence 635 nm; higher = more signal
# [3] = target: Focal adhesion kinase 1 (Homo sapiens) (UniProt Q05397); assay: PTK2 protein binding on printed compound slides – biochemical, small-molecule microarray, 635/667 nm fluorescence, BSA, DTT, primary screen (AID 1130); conditions: 635 nm fluorescence, higher = more signal;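 note: composite of spot emission at 667 nm and signal to noise over triplicate slides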
# Chain of Focal adhesion kinase 1 (Homo sapiens) (Q05397 whole entry, looked up): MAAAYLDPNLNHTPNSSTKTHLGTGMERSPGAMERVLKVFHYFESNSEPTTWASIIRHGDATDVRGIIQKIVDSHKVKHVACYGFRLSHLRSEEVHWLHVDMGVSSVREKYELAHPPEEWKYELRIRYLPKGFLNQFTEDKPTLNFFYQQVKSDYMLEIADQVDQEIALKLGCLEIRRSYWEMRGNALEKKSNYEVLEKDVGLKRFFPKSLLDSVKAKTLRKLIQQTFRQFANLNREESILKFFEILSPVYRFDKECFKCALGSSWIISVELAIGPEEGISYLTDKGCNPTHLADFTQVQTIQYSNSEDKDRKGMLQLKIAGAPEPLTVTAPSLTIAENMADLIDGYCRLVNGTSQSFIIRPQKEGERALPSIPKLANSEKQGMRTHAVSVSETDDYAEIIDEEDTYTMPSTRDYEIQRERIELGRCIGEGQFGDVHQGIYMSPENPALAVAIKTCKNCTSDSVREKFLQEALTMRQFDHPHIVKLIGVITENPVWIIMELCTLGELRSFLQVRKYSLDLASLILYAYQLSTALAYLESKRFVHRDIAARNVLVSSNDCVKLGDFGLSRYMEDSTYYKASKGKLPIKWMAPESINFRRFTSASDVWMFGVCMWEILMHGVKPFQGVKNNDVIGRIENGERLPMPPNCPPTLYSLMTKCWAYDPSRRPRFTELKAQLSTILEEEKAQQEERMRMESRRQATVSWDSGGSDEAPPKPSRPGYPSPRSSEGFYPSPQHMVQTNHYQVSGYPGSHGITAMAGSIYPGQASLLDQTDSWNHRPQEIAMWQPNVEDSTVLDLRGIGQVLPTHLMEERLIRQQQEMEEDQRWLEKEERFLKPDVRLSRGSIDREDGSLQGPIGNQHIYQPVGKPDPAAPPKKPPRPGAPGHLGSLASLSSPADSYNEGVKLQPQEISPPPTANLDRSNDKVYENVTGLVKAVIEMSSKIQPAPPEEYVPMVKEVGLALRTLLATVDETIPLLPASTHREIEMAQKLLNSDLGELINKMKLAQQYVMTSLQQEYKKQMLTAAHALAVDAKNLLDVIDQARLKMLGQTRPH
# [4] = system: Fibrinogen (Alexa647-labelled); assay: Alexa647-fibrinogen binding to printed small molecules – biochemical, small-molecule microarray, 635/667 nm fluorescence, artefact control for SMM control-protein annotation, profiling panel (AID 1131); conditions: fibrinogen-A647 binding fluorescence, higher = more signal;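 note: z-score merges 667 nm fluorescence with per-spot signal-to-noise over triplicate slides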
# [5] = target: Follistatin (Homo sapiens) (UniProt P19883); assay: FST protein binding to printed compounds – biochemical, small-molecule microarray, 635/667 nm fluorescence, primary screen (AID 1132); conditions: 635 nm fluorescence, higher = more signal
# Chain of Follistatin (Homo sapiens) (P19883 whole entry, looked up): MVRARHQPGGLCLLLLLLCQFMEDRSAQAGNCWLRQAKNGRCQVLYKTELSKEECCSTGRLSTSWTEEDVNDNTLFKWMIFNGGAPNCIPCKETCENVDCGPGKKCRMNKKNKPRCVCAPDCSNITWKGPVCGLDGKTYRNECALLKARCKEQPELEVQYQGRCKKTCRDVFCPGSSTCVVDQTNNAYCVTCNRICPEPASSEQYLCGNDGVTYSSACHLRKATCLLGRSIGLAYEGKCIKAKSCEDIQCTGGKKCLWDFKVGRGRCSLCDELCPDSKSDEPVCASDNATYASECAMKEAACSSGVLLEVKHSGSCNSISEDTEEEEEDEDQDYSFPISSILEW
# [6] = target: Fibroblast growth factor 2 (Homo sapiens) (UniProt P09038); assay: basic fibroblast growth factor binding to printed compounds – biochemical, small-molecule microarray, 635/667 nm fluorescence, primary screen (AID 1133); conditions: FGF2, fluorescence 635/667, higher = more signal
# Chain of Fibroblast growth factor 2 (Homo sapiens) (P09038 whole entry, looked up): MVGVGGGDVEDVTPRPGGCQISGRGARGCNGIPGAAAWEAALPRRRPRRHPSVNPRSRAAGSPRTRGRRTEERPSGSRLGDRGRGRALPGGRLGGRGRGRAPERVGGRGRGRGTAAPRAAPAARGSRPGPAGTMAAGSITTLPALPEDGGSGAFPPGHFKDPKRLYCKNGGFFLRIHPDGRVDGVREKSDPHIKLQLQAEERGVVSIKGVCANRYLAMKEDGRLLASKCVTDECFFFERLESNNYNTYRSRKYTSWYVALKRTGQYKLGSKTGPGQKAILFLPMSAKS
# [7] = JC-1 mitochondrial potential readout, lung cancer cells – cell-based, A549, JC-1 fluorescence, basal, 24 h, 100 nL, profiling panel (AID 1138); conditions: higher = more signal;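 note: A549 lung adenocarcinoma cells under basal conditions with no added stimulus; test concentration not given here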
# Lefty1 = Lefty1 protein binding to printed compounds – biochemical, small-molecule microarray, 635/667 nm fluorescence, primary screen (AID 1139); conditions: fluorescence 635/667, higher = more signal
# [8] = system: wheat germ agglutinin (Triticum aestivum), Alexa647-labelled; assay: Alexa647-WGA lectin binding to printed small molecules – biochemical, small-molecule microarray, 635/667 nm fluorescence, artefact control for SMM control-protein annotation, profiling panel (AID 1140); conditions: WGA-A647 binding, 635 nm fluorescence, higher = more signal;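 note: score merges 667 nm feature emission with signal to noise over triplicate slides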
# [9] = target: Luciferin 4-monooxygenase (Photinus pyralis) (UniProt P08659); assay: inhibition of purified Photinus pyralis luciferase – biochemical, luminescence, purified enzyme, 2006 set, primary screen (AID 1141); conditions: purified firefly luciferase, SteadyGlo luminescence, 30 min; higher = more signal, called active from +8 up or from −8 down;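 note: cell-free assay with purified firefly luciferase at 100 ng per well in PBS; test concentration not given here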
# Chain of Luciferin 4-monooxygenase (Photinus pyralis) (P08659 whole entry, looked up): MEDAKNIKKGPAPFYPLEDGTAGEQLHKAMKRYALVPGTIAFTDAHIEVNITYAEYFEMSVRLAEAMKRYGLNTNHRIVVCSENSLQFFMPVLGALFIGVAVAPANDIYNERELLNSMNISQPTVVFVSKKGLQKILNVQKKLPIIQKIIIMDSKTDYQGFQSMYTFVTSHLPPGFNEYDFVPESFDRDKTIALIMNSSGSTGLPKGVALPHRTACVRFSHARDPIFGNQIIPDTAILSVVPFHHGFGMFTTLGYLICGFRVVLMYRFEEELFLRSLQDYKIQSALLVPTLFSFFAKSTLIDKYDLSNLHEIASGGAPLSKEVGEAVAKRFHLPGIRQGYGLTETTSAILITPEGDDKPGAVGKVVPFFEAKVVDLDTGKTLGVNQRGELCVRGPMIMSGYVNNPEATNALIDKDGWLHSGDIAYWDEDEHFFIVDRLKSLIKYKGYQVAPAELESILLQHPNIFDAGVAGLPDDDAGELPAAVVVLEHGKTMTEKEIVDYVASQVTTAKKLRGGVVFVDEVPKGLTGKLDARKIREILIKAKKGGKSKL
# [10] = system: Wnt5a (protein binding on small-molecule microarray); assay: small molecules binding Wnt5a protein – biophysical, small-molecule microarray, 635/667 nm fluorescence, primary screen (AID 1142); conditions: 635 nm fluorescence, higher = more signal;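 note: fluorescence read at 667 nm with signal to noise per printed feature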
# [11] = ATP-based viability of Huh7 replicon cells – cell-based, CellTiter-Glo luminescence, basal, 48 h, cytotoxicity control for HCV replication inhibitor project, primary screen (AID 1143); conditions: higher = more signal, called active from +8 up or from −8 down;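 note: Huh7 hepatoma cells carrying a hepatitis C replication reporter with no stimulus; test concentration not given here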
# [12] = Pseudomonas biofilm growth suppression – PAO1 strain, BacTiter-Glo luminescence, LB-PBS, primary screen (AID 1144); conditions: P. aeruginosa PAO1 biofilm, 12 h, higher = more signal
# [13] = basal CRE-LacZ reporter activity in PC12 – cell-based, unstimulated, primary screen (AID 1145); conditions: no forskolin, luminescence, 4.5 h, higher = more signal, called active from +8 up or from −8 down
# [14] = forskolin-driven CRE-LacZ activity in PC12 – cell-based, CRE-LacZ reporter, forskolin-stimulated, primary screen (AID 1146); conditions: luminescence, 4.5 h, higher = more signal, called active from +8 up or from −8 down;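 note: PC12 cells with 6xCRE LacZ reporter stimulated by forskolin 10 µM; beta-galactosidase reporter signal reflecting CREB driven transcription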
# [15] = target: Streptavidin (Streptomyces avidinii) (UniProt P22629); assay: compounds binding control protein streptavidin – biophysical, small-molecule microarray, 635/667 nm fluorescence, artefact control for SMM compound annotation, primary screen (AID 1147); conditions: higher = more signal;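 note: signal reflects streptavidin binding to arrayed compounds as a control protein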
# Chain of Streptavidin (Streptomyces avidinii) (P22629 whole entry, looked up): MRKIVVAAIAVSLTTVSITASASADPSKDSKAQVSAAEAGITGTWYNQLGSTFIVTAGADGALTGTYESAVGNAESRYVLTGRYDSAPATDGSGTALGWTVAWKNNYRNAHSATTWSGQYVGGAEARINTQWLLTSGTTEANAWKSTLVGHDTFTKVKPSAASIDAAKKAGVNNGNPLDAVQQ
# [16] = probe aInhba binding on compound microarray – biochemical, small-molecule microarray, 635/667 nm fluorescence, primary screen (AID 1148); conditions: higher = more signal;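 note: score merges 667nm spot fluorescence with signal-to-noise for antibody binding to printed compounds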
# Torsin-1A (Homo sapiens) [17] = target: Torsin-1A (Homo sapiens) (UniProt O14656); assay: TOR1A wild-type binding on microarray – cell lysate, small-molecule microarray, lysate, 635/667 nm, primary screen (AID 1149); conditions: COS7 hTOR1A-WT lysate, 635 nm fluorescence, higher = more signal
# Chain of Torsin-1A (Homo sapiens) (O14656 whole entry, looked up): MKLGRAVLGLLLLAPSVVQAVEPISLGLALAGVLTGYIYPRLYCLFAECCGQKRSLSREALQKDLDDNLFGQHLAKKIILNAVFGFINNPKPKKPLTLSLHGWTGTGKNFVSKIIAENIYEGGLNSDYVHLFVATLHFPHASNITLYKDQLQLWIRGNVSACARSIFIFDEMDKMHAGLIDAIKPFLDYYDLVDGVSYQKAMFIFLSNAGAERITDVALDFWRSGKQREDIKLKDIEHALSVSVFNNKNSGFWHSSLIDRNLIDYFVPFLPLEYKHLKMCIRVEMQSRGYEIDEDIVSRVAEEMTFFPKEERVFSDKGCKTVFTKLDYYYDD
# Torsin-1A (Homo sapiens) [18] = target: Torsin-1A (Homo sapiens) (UniProt O14656); assay: torsin A mutant lysate binding on microarrays – cell lysate, small-molecule microarray, COS7 lysate, 635/667 nm fluorescence, primary screen (AID 1150); conditions: COS7 hTOR1A mutant lysate, 635 nm fluorescence, higher = more signal;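 note: score pools 667 nm emission and signal to noise measuring lysate protein binding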
# [19] = system: Sonic hedgehog protein (Shh); assay: Sonic hedgehog microarray binding compounds – biochemical, small-molecule microarray, 635/667 nm fluorescence, primary screen (AID 1151); conditions: 635 nm fluorescence, higher = more signal;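 note: Shh protein binding to compounds spotted on small-molecule microarray slides; score combines spot fluorescence intensity with signal-to-noise across triplicate slides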
Compound,composite z-score [1],composite z-score [2],composite z-score [3],composite z-score [4],composite z-score [5],composite z-score [6],z-score [7],composite z-score (Lefty1),composite z-score [8],z-score [9],composite z-score [10],z-score [11],z-score [12],z-score [13],z-score [14],composite z-score [15],composite z-score [16],composite z-score (Torsin-1A (Homo sapiens) [17]),composite z-score (Torsin-1A (Homo sapiens) [18]),composite z-score [19]
CC(C)NC(=O)[C@@H]1c2ccccc2C(=O)N(Cc2ccccc2Cl)[C@H]1c1ccc(CO)cc1,3.06,0.247,-0.313,-0.629,-0.555,-0.222,2.55,-0.221,0.842,-1.08 (inactive),-0.243,-0.485 (inactive),0.471 (inactive),0.145 (inactive),-0.47 (inactive),-0.418,-0.179,0.267,0.343,0.0599
O=C1O[C@H](c2ccccc2)[C@H](c2ccccc2)N2[C@H]1[C@@H](C(=O)O)[C@]1(C(=O)Nc3ccc(C#CC4=CCCCC4)cc31)[C@H]2c1ccc(OCCO)cc1,0.463,1.24,0.638,0.98,1.26,0.919,-2.57,1.28,1.1,-9.5 (active),1.04,-1.89 (inactive),-1.37 (inactive),0.0816 (inactive),3.42 (inactive),1.22,0.201,0.586,1.16,1.09
NCCCCCNC(=O)[C@H]1C[C@H]2C(=O)NCC(=O)N2[C@H]1c1cccc(OCCO)c1,0.524,0.817,0.369,0.909,1.26,1.08,0.431,1.5,0.739,0.199 (inactive),0.584,0.241 (inactive),-0.147 (inactive),-1.08 (inactive),0.0161 (inactive),0.579,-0.144,0.483,0.727,2.01
O=C1O[C@@H](c2ccccc2)[C@@H](c2ccccc2)N2[C@@H](c3ccc(O)cc3)[C@]3(C(=O)Nc4ccc(C#CC5(O)CCCCCC5)cc43)[C@@H](C(=O)N3CCCCCCC3)[C@H]12,1.47,1.26,2.74,0.962,1.47,1.62,-0.15,1.68,1.4,-0.593 (inactive),1.74,-2.41 (inactive),-1.55 (inactive),0.362 (inactive),-0.981 (inactive),3.13,1.67,2.71,2.35,2.27
CC(C)(C)OC(=O)CC[C@]1(C(=O)N2CCCCC2)N=C(c2ccc(OCCCO)cc2)O[C@H]1c1ccccc1N=[N+]=[N-],2.92,1.26,1.91,0.753,0.771,1.6,2.83,0.513,0.971,-12.8 (active),0.556,-2.48 (inactive),0.043 (inactive),1.43 (inactive),-1.57 (inactive),1.87,0.813,0.569,2.11,0.837
CC(C)(C)N1CC=CC23O[C@@H]4/C=C\CCCOC(=O)C4[C@H]2C(=O)N(CCO)[C@@H]3C1=O (stereo not given in full),0.543,0.193,0.19,-0.233,-0.993,-0.57,-0.913,-0.86,0.0851,0.885 (inactive),0.501,0.0369 (inactive),-0.647 (inactive),-0.492 (inactive),-0.533 (inactive),-0.801,-0.416,-0.769,-0.875,-0.131
N#Cc1ccc(NN2C(C(O)c3ccc([N+](=O)[O-])cc3)C=CC3C(=O)N(c4ccccc4)C(=O)C32)cc1 (stereo not given),0.728,1.24,0.943,0.619,0.717,-0.0956,-0.257,-0.269,0.998,0.843 (inactive),0.72,0.845 (inactive),-0.245 (inactive),-0.525 (inactive),0.516 (inactive),0.323,0.137,-0.169,0.303,-0.261
Cc1ccc(S[C@]2(C(=O)NCC(C)C)CC(=O)N(Cc3ccccc3Cl)[C@@H]2c2ccc(CO)cc2)cc1,1.8,-1.41,-1.09,-0.804,-1.5,-1.21,1.37,-2.17,0.208,-0.79 (inactive),-0.343,0.554 (inactive),1.15 (inactive),0.118 (inactive),-0.227 (inactive),-1.67,-0.331,-0.326,0.961,-1.18
CCCN1C(=O)[C@@]2(CCC(=O)OC(C)(C)C)N=C(c3ccc(OCCCO)cc3)O[C@H]2c2ccccc21,2.6,0.999,0.677,0.274,1.4,1.53,1.13,0.691,0.133,-2.45 (inactive),0.399,-4.47 (inactive),-1.36 (inactive),1.46 (inactive),-1.6 (inactive),0.0808,0.0319,-0.0821,0.408,1.5
CC(C)N1C(=O)C[C@@](C(=O)NCc2ccccc2)(c2ccc([N+](=O)[O-])cc2)[C@H]1c1ccc(CO)cc1,2.58,1,0.159,-0.511,0.692,0.118,0.316,0.119,0.549,0.982 (inactive),-0.214,-1.5 (inactive),-0.936 (inactive),1.03 (inactive),-0.703 (inactive),-0.939,0.0275,1.35,0.529,0.235
COCCCNC(=O)[C@@]1(C)c2ccccc2C(=O)N(Cc2cc(C(F)(F)F)cc(C(F)(F)F)c2)[C@H]1c1ccc(CO)cc1,-0.12,-0.203,0.295,0.207,-0.672,-1.5,0.509,-0.191,0.0593,1.16 (inactive),-0.676,-2.82 (inactive),-0.417 (inactive),0.468 (inactive),0.243 (inactive),-0.673,-0.0675,-1.37,-1.27,-0.207
